Vif-A3G inh: qHTS for Inhibitors of Vif-A3G Interactions: qHTS; HeLa A3G-eYFP + Vif (tagged APOBEC3G with the HIV-1 protein that degrades it), YFP fluorescence, overnight; Potency, µM (top dose mostly 46.1 µM), hits mostly inhibitors; AID 602310, 2012; 410,000 tested, 0.076% active; note: nearly all actives have a fitted effect of over 60% in size
Target sequence (Q9HC16 whole entry, looked up): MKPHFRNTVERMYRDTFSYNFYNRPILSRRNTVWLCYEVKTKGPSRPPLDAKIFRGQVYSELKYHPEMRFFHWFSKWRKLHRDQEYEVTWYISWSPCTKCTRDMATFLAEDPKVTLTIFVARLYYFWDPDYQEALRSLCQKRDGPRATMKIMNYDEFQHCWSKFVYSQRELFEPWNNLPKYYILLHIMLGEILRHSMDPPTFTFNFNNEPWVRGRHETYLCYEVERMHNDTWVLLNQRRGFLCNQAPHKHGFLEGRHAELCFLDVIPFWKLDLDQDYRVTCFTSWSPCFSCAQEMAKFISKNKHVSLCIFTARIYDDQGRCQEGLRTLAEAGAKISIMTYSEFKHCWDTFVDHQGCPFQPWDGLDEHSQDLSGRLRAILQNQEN
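Read-out is eYFP fluorescence (Ex 488/Em 500-530) from Vif-expressing HeLa A3G-eYFP cells; more signal means A3G escaped Vif-mediated degradation. Cells plated overnight, compound pinned in, incubated overnight at 37 deg C.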
Epigenetic reg: Quantitative High-Throughput Screen for Regulators of Epigenetic Control; AID 1865, 2009; Potency, µM (titrated, usually from 53.9 µM), most hits filed as activators; murine LDR cells, GFP reporter derepression, 30 h; 280,000 tested, 0.2% active; note: nearly all actives have a fitted effect of over 60% in size
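In this reporter-derepression format, murine cells bearing a silenced integrated CMV-GFP locus incubate with test compound (30 h, 37 C), then are washed and imaged; fluorescent objects of 20–120 um count as induced cells.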
Vif-APOBEC3F blk: qHTS for Inhibitors of Vif-A3F Interactions: qHTS | HeLa A3F-eYFP + Vif (tagged APOBEC3F with the HIV-1 protein that degrades it), YFP fluorescence increase | Potency, µM (highest dose often 46.1 µM) | 390,000 tested, 0.2% active; note: nearly all actives have a fitted effect of over 65% in size
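Fluorescence increase (Ex 488/Em 500-530) after overnight compound treatment at 37 deg C flags inhibition of Vif-driven A3F-eYFP loss in stable HeLa A3F-eYFP/Vif cells seeded overnight beforehand.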
PINK1 modulator: A Quantitative High throughput Screen to Identify Chemical Modulators of PINK1 Expression | Potency, µM (series often up to 76.6 µM), most hits filed as activators | AID 624263, 2012 | PINK1 immunofluorescence, high-content cytometry, 24 h | 410,000 tested, 0.2% active; active = well fitted activation curve with a large enough effect; inconclusive = small, poorly fitted or top-dose-only effect; cell line not stated here; note: nearly all actives have a fitted effect of over 65% in size
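Readout is PINK1 immunofluorescence, quantified alongside mitochondrial, cell and nuclear markers by laser-scanning microplate cytometry. Cells from a stable line were exposed to compound titrations (5 concentrations) for 24 hours, with CCCP controls.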
Numbers stand for hits. A selection: hits, their analogues and other compounds. The true share with any hit is near 0.51%. Unless noted, calls come from the whole dose curve; as a rule, active = well fitted curve in the direction sought with a large enough effect; inconclusive = small, poorly fitted or top-dose-only effect, or another doubt; inactive = no such curve, though single readings can be large; an effect the other way counts as inactive or inconclusive.

What do the screens show for `COc1cccc(Cn2c3ccc(NC(=O)CCc4ccc(F)cc4)cc3c(=O)n2C)c1`?
Vif-A3G inh: 4µM; PINK1 modulator: inactive

How did Cc1ccccc1C1(CC(=O)N2CCCC2c2nccs2)CC(=O)N(C2CCCC2)C1=O (stereo unspecified) do in these assays?
PINK1 modulator: inactive

Results for N#Cc1c(C(F)(F)F)cc(-c2cccs2)nc1SCC(=O)Nc1ccc(Cl)cc1 ?
Vif-A3G inh: 10µM; Epigenetic reg: 10µM; Vif-APOBEC3F blk: inconclusive; PINK1 modulator: inactive

What do the screens show for `Cc1cccc(CNC(=O)c2cnn(-c3nccc(-c4ccccc4C(F)(F)F)n3)c2C)n1`?
PINK1 modulator: inactive

Results for Nc1nonc1-c1nc2ccccc2n1CC(=O)Nc1ccccc1 ?
Vif-A3G inh: inactive; Epigenetic reg: inactive; Vif-APOBEC3F blk: inactive; PINK1 modulator: inactive

How did Cc1ccnc(NC(=S)NC(=O)/C=C/c2ccco2)c1 do in these assays?
Vif-A3G inh: 7.9µM; Epigenetic reg: inactive; Vif-APOBEC3F blk: inactive; PINK1 modulator: inactive

Results for C=CCN1C(=O)c2ccc(C(=O)N(CC(C)C)c3c(N)n(CCCC)c(=O)[nH]c3=O)cc2C1=O ?
Vif-A3G inh: 7.9µM; Vif-APOBEC3F blk: inconclusive; PINK1 modulator: inactive

What do the screens show for `Cc1cnc(-n2ncc(C(=O)NCC3COCCO3)c2C2CC2)nc1-c1cccs1` (stereo unspecified)?
PINK1 modulator: inactive

What do the screens show for `COc1ccc(NC(=O)c2c(NC(=O)COc3ccccc3)sc3c2CCCCC3)cc1`?
Vif-A3G inh: inactive; Epigenetic reg: inactive; Vif-APOBEC3F blk: inactive; PINK1 modulator: inactive

Results for COCCCNc1ncnc2sc(C(=O)N3CCCCC3)c(C)c12 ?
PINK1 modulator: inactive

Results for COc1ccc(/C=C/C(=O)c2ccc([N+](=O)[O-])o2)cc1OC ?
Vif-A3G inh: 7.9µM; Vif-APOBEC3F blk: inconclusive; PINK1 modulator: inactive

How did COc1ccc(OCC(=O)Nc2sc3c(c2C(=O)NCC2CCCO2)CCC3)cc1 (stereo unspecified) do in these assays?
Vif-A3G inh: inactive; Epigenetic reg: inactive; Vif-APOBEC3F blk: inactive; PINK1 modulator: 11µM

Results for Cc1ccc(CNc2ccc3c(c2)OCO3)cc1 ?
Vif-A3G inh: 22µM; Epigenetic reg: inactive; Vif-APOBEC3F blk: 25µM; PINK1 modulator: inconclusive

What do the screens show for `C1=C(c2ccc3c(c2)CN(Cc2cccn2-c2ncccn2)CCO3)Cc2ccccc21`?
PINK1 modulator: inactive

What do the screens show for `COc1ccc(N=Nc2ccc(O)c3ncccc23)cc1`?
Vif-A3G inh: inactive; Epigenetic reg: inactive; Vif-APOBEC3F blk: inactive; PINK1 modulator: inactive

Results for COc1ccc(-n2c(C)cc(/C=C3\SC(=S)NC3=O)c2C)cc1 ?
Vif-A3G inh: inactive; Epigenetic reg: 25µM; Vif-APOBEC3F blk: 10µM; PINK1 modulator: 32µM

Results for COc1cc(/C=C/C(=O)c2ccc([N+](=O)[O-])o2)ccc1O ?
Vif-A3G inh: inconclusive; Vif-APOBEC3F blk: inconclusive; PINK1 modulator: inactive

How did CCN(CC)c1ccc2cc(/C(N)=N/NC(=O)c3cccs3)c(=O)oc2c1 do in these assays?
Epigenetic reg: 6.3µM

What do the screens show for `COc1cccc(CN2CCC3(CCC(CNC(=O)c4ccco4)O3)CC2)c1OC` (stereo unspecified)?
PINK1 modulator: inactive

How did Cc1cc(/C=C2\SC(=S)NC2=O)c(C)n1-c1ccc(O)cc1 do in these assays?
Vif-A3G inh: inactive; Epigenetic reg: inactive; Vif-APOBEC3F blk: inconclusive; PINK1 modulator: inactive

Results for Cc1ccc(-c2nc(C=Nc3ccc(O)cc3)c(O)o2)cc1 ?
Vif-A3G inh: inconclusive; Epigenetic reg: inconclusive; Vif-APOBEC3F blk: 25µM; PINK1 modulator: inactive

How did Cc1cc2c(cc1C)NC(CC(=O)NCc1ccccc1)C(=O)N2 (stereo unspecified) do in these assays?
Vif-A3G inh: inactive; Epigenetic reg: inactive; Vif-APOBEC3F blk: 28µM; PINK1 modulator: inactive

Results for Cc1ccccc1OCc1nnc(SCC(=O)Nc2ccc3c(c2)oc2ccccc23)n1C ?
Vif-A3G inh: inactive; Epigenetic reg: inactive; Vif-APOBEC3F blk: inactive; PINK1 modulator: 13µM

How did COc1cccc(CN2CCC(n3cc(C(=O)N4CCCCC4)nn3)CC2)c1OC do in these assays?
PINK1 modulator: inactive

How did N#Cc1c(C(F)(F)F)cc(-c2cccs2)nc1SCC(=O)Nc1cccc(C(F)(F)F)c1 do in these assays?
Vif-A3G inh: inconclusive; Epigenetic reg: 16µM; Vif-APOBEC3F blk: 10µM; PINK1 modulator: inconclusive

What do the screens show for `CCOc1ccc(NC(=O)CSc2nc(-c3cccs3)cc(C(F)(F)F)c2C#N)cc1`?
Vif-A3G inh: inactive; Epigenetic reg: inactive; Vif-APOBEC3F blk: inactive; PINK1 modulator: inactive

Results for O=c1c(/C=C(\O)c2ccc(F)cc2)nc2ccccc2n1-c1ccccc1 ?
Vif-A3G inh: inactive; Epigenetic reg: 13µM; Vif-APOBEC3F blk: inconclusive; PINK1 modulator: inactive

Results for COc1ccccc1CN1CCC2(CC1)c1ccccc1[C@@H](NC(=O)c1ccco1)[C@@H]2OC ?
PINK1 modulator: inactive

How did CN1C(=O)c2cccc(NCCCN3C(=O)c4ccccc4C3=O)c2C1=O do in these assays?
Vif-A3G inh: inactive; Epigenetic reg: inconclusive; Vif-APOBEC3F blk: 25µM; PINK1 modulator: 7.1µM

How did COc1cc(/C=C2\C(=N)N3N=CSC3=NC2=O)cc(Br)c1OC(=O)c1ccco1 do in these assays?
Vif-A3G inh: inconclusive; Epigenetic reg: inactive; Vif-APOBEC3F blk: 22µM; PINK1 modulator: inactive

What do the screens show for `CCC(=O)N/N=C(\C)CC(=O)Nc1ccc(F)cc1`?
Vif-A3G inh: inactive; Epigenetic reg: inactive; Vif-APOBEC3F blk: inactive; PINK1 modulator: inactive

Results for Cc1cccc(-n2[nH]c(C)c(C=Nc3ccc4[nH]c(=O)[nH]c4c3)c2=O)c1 ?
Vif-A3G inh: inactive; Epigenetic reg: inconclusive; Vif-APOBEC3F blk: inconclusive; PINK1 modulator: 32µM

What do the screens show for `O=C1N/C(=C/c2cccn2-c2ccccc2)C(=O)N1Cc1ccc(F)cc1`?
Vif-A3G inh: inactive; Epigenetic reg: 7.1µM; Vif-APOBEC3F blk: inactive; PINK1 modulator: inconclusive

Results for O=C(CN1Cc2ccccc2OC(c2ccsc2)C1)N1CCC(c2nc3ccccc3[nH]2)CC1 (stereo unspecified) ?
PINK1 modulator: inactive

What do the screens show for `Cc1ccc2c(c1)N=C(c1ccc(F)cc1)CO2`?
Vif-A3G inh: inactive; Epigenetic reg: inactive; Vif-APOBEC3F blk: inactive; PINK1 modulator: inactive

What do the screens show for `CO[C@H]1[C@H](NC(=O)c2ccsc2)c2ccccc2C12CCN(Cc1c(O)ccc3ccccc13)CC2`?
PINK1 modulator: inactive

Results for COc1cccc(-c2nc3cc4c(cc3cc2CN(C(=O)c2cccs2)C2CC2)CCC4)c1OC ?
PINK1 modulator: inactive

What do the screens show for `CN(C)S(=O)(=O)c1ccc(Cl)c(NC(=O)CSc2nc3c(cc2C#N)C(=O)CCC3)c1`?
Vif-A3G inh: inactive; Epigenetic reg: 25µM; Vif-APOBEC3F blk: inactive; PINK1 modulator: inactive

How did Oc1nc(Nc2cccc(Cl)c2)sc1/C=C1\C=Nc2ccccc21 do in these assays?
Vif-A3G inh: inactive; Epigenetic reg: inactive; Vif-APOBEC3F blk: inactive; PINK1 modulator: inactive

How did COc1ccccc1OCc1nnc(SCC(=O)Nc2ccc(C)cc2)n1C do in these assays?
Vif-A3G inh: inactive; Epigenetic reg: inactive; Vif-APOBEC3F blk: inactive; PINK1 modulator: inactive

Source: PubChem BioAssay
